# Tb PGK inh: blocks T. brucei phosphoglycerate kinase. Potency, µM (titrated, usually from 57.5 µM), inactives show at the top dose activity change, negative = inhibition, actives largely listed as inhibitors. 380,000 compounds, 0.043% hits. PGK/GAPDH coupled, Kinase-Glo luminescence, 60 min. AID 602233. P07378; note: potency is the fitted concentration of half-maximal effect; nearly all actives have a fitted effect of over 60% in size
#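 Luminescent ATP detection (Kinase-Glo Plus) follows a 60-minute room-temperature incubation, with wells lacking PGK as controls. Buffer: 100 mM TEA (pH 7.6), 5 mM MgCl2, 0.01% Tween-20. Coupling enzyme GAPDH (100 nM final) supplies unstable 1,3-BPG in-well.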
# Tb PFK block: blocks T. brucei phosphofructokinase; O15648; T. brucei PFK, ADP-Glo luminescence; Potency, µM (doses to about 57.5 µM), inactives show at the top dose activity, negative = inhibition, most hits filed as inhibitors; 330,000 compounds, 0.17% hits; AID 485367;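 note: potency is the fitted concentration of half-maximal effect; 0% = uninhibited 1x PFK enzyme wells and -100% = no-enzyme wells; nearly all actives have a fitted effect of over 60% in size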
# Target sequence (O15648 whole entry, looked up): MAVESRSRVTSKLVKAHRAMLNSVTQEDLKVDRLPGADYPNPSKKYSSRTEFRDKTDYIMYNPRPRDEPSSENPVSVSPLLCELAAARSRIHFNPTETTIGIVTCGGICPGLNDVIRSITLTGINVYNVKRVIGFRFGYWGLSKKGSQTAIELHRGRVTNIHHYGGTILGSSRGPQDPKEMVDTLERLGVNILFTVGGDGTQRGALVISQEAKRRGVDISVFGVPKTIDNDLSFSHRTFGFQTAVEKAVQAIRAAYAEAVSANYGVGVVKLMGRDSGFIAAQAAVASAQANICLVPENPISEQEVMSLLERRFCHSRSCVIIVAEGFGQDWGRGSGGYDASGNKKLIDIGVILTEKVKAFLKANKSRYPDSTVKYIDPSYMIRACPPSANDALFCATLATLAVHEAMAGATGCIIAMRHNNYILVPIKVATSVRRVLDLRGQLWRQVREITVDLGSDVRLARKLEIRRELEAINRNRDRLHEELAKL
#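 PFK 1.25 nM, F6P 0.5 mM, ATP 0.1 mM, 0.1 M TEA pH 8.0, 5 mM MgCl2, 0.01% Tween20, 0.1% BSA; 45 min RT. ADP-Glo readout. qHTS titration up to 57 uM; curves fitted, compounds curve-classed.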
# PI5P4Ka inh: blocks human PI5P4K alpha kinase activity; P48426; PI5P4Kalpha enzyme, ADP-Glo luminescence, 60 min; stronger effect = lower value; AID 652105; max response, %; 330,000 compounds, 1.2% hits; active = max response of -50% or lower; inconclusive = between -30% and -50%; inactive = -30% or higher; note: value at the top dose of about 77 µM
#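 ADP-Glo luminescence end-point read after a 60 min room-temperature kinase reaction of PI5P4Kalpha plus substrate, initiated with ATP at 5 microM final. Buffer: 0.038 M HEPES pH 7.4, EGTA, 0.1% CHAPS, 5% DMSO.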
# PI4K2A block: PI4K2A (human) kinase inhibition | 420,000 compounds, 0.13% hits | AID 1346378 | purified PI4K2A, ADP-Glo luminescence, 1 h; stronger effect = lower value | activity change, negative = inhibition, % at 76.9 µM; in the data active = activity change below about -50%; inconclusive = mostly about -30% to -49%;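 note: -100% = wells without enzyme as full effect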
#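 Compounds are screened against recombinant PI4K2A using PI as substrate and ATP, the latter dispensed at 300 microM. Reactions run one hour at ambient temperature before ADP-Glo detection; full inhibition defined by wells lacking enzyme.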
# Pin1 inhibitor: inhibitors of human Pin1. Q13526. Pin1 FP peptide displacement, HiFluor488, 10 min. Potency, µM (doses to about 115 µM), inactives show at the highest dose activity, negative = inhibition, actives largely listed as inhibitors. 390,000 compounds, 0.009% hits. AID 504891; active = well fitted inhibition curve with a large enough effect in the polarisation, with a control signal flat, not every such curve was filed as active; inconclusive = small, poorly fitted or top-dose-only effect, or effect the other way, or a change in a side signal; inactive = no such curve, though single readings can be large or run the other way; the % refers to the polarisation; note: potency is the fitted concentration of half-maximal effect
# Target sequence (Q13526 whole entry, looked up): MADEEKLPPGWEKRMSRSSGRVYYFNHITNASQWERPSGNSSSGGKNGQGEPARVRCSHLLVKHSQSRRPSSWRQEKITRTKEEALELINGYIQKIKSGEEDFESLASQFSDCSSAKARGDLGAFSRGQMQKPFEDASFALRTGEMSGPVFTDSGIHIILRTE
# An asterisk follows results filed as active; i = inactive; ? = inconclusive; . = no result given; [ ] = another dose, or the depositor's remark. This excerpt belongs to a sample that is enriched for hits. Unless noted, calls come from the whole dose curve; as a rule, active = well fitted curve in the direction sought with a large enough effect; inconclusive = small, poorly fitted or top-dose-only effect, or another doubt; inactive = no such curve, though single readings can be large; an effect the other way counts as inactive or inconclusive. Unless noted, % is set by controls: 0 for no effect and ±100 for the full control effect.
SMILES,Tb PGK inh,Tb PFK block,PI5P4Ka inh,PI4K2A block,Pin1 inhibitor
N#C/C(=C(/O)c1ccc(-c2cccc([N+](=O)[O-])c2)o1)c1nc2ccccc2s1,-6%,0%,-53*,1,35%
COc1ccc(C=C2SC(=S)NC2=O)cc1,i,.,-86*,-1,6%
Cc1c(/C=C2\SC(=Nc3cccc(C(=O)O)c3)NC2=O)c2ccccc2n1C,-11%,3%,-79*,2,43%
Cc1cc(C)cc(N(CC(=O)NC2CCC(C)CC2)S(=O)(=O)c2ccc([N+](=O)[O-])cc2)c1 (stereo not given),.,.,.,-3,.
CC(C)n1c(SCC(=O)Nc2nncs2)nnc1-c1ccco1,-25%,?,-74*,-3,?
Cc1ccnc2nc(C(=O)OCC(=O)NC3CCC(C)CC3)nn12 (stereo not given),-8%,5%,0,7,9%
O=c1c2ccccc2sn1-c1cccc(Cl)c1,i,.,-101*,-15,.
COC1=CC(=Cc2c(N)n3nc(CC(=O)N4CCOCC4)sc3nc2=O)C=C(OC)C1=O,-7%,4%,-64*,5,?
CC1(C(=O)NS(=O)(=O)c2cccc(Cl)c2)CCN1C(=O)Cc1cc(F)ccc1F (stereo not given),.,.,0,4,.
Cc1ccc(C(=O)c2coc3cc([N+](=O)[O-])c(O)c([N+](=O)[O-])c23)cc1,-9%,4%,-82*,-7,?
O=C(O)c1cc(-c2ccc(/C=C3\NC(=O)N(c4ccc(Cl)cc4)C3=O)o2)ccc1Cl,32µM*,-3%,?,-8,?
COc1ccc(C(=O)O/N=C(\N)c2ccc(Br)cc2)cc1,i,0%,1,-3,6%
Cc1cccc2cc3c(N)c(C#N)sc3nc12,-9%,6%,6,4,?
CCOCCCNC(=O)/C(C#N)=C/c1cc(OC)c(O)c([N+](=O)[O-])c1,0%,?,-64*,-7,-5%
CCOC1=C/C(=C/c2c(N)n3nc(S(=O)(=O)CC)sc3nc2=O)C=CC1=O,-9%,8%,-56*,-1,88%
COc1ccc(N2CSC3=C(C#N)C(c4cc(OC)c(OC)cc4OC)CC(=O)N3C2)c(OC)c1 (stereo not given),i,-24%,?,-13,50%
O=S(=O)(Nc1ncccn1)c1cc(Cl)ccc1Cl,2%,-1%,1,3,-2%
C/C(=C\C(=O)c1ccccc1)Nc1ccc(O)cc1,-4%,1%,-2,-54*,26%
CC(C(=O)O)N1C(=O)/C(=C/C=C/c2ccco2)SC1=S (stereo not given),7.9µM*,3µM*,-101*,?,.
O=C(CCCN1C(=O)/C(=C\c2ccccc2)SC1=S)Nc1ccc(O)cc1C(=O)O,i,-3%,-15,-10,-5%
CC1CCC2(CC1)NC(=O)N(CC(=O)Nc1sc3c(c1C(N)=O)CCC3)C2=O (stereo not given),-17%,20%,-87*,?,5%
CC(NC(=O)OC(C)(C)C)C(=O)Oc1cc2oc(=O)cc(-c3ccccc3)c2cc1Cl (stereo not given),3%,-11%,-69*,0,-3%
CCCCCC(=O)Nc1cc(S(=O)(=O)N2CCCCC2)ccc1N1CCCCC1,-12%,.,1,1,6%
Cn1c(N)c(C(=O)COC(=O)c2cc(-c3ccco3)nc3ccccc23)c(=O)n(Cc2ccccc2)c1=O,.,11%,.,.,.
O=C(CN1C(=O)CCSc2ccccc21)Nc1ccc(Cl)cc1,.,.,.,5,.
SMILES,Tb PGK inh,Tb PFK block,PI5P4Ka inh,PI4K2A block,Pin1 inhibitor
CC(C)(C)OC(=O)NCc1nnc(C(C(=O)OCc2ccccc2)c2ccccc2)s1 (stereo not given),.,.,.,.,1%
CN1C(=O)Cc2cc([S+](=O)([O-])N3CCN([S+](=O)([O-])c4c(F)cccc4F)CC3)ccc21,.,.,.,.,-1%
C/C=C/C=C/C(=O)N1CC2(CC(c3cccc(NC(=O)/C=C/C)c3)=NO2)C[C@@H]1C(N)=O (stereo not given in full),-6%,-28%,-51*,-11,?
CCS(=O)(=O)C1=NSC2=NC(=O)/C(=C\c3ccc(OS(=O)(=O)c4ccccc4)c(OC)c3)C(=N)N21,-2%,3%,-67*,-6,16%
O=C(CC1S/C(=N/N=C/C=C/c2ccccc2)NC1=O)Nc1ccc(C(=O)O)cc1 (stereo not given),-10%,0%,-77*,1,-17%
COc1ccc(/C=N/Nc2snc(SC)c2C#N)cc1OC,-4%,-2%,-1,-54*,?
CCC1CCCCN1C(=O)n1ncc(C(O)(c2ccccc2)c2ccccc2)n1 (stereo not given),.,.,.,-3,.
COc1cccc(-n2c(C)cc(/C=C3/C(=N)N4C(=NC3=O)SN=C4S(C)(=O)=O)c2C)c1,-9%,-1%,-63*,-20,?
O=[N+]([O-])c1ccc(/C=C/C2=NN(c3ccccc3)C(c3ccco3)C2)o1 (stereo not given),-23%,-15%,-62*,-3,62%
CCSC1=NSC2=NC(=O)/C(=C\c3coc4ccccc4c3=O)C(=N)N12,-7%,-1%,-59*,-8,?
CN1CCCC1CCNc1ncnc2ccc(-c3ccc4c(c3)OCO4)cc12 (stereo not given),.,.,.,.,-6%
COc1ccc(C2=CC(=O)C=CC2=O)cc1,.,6.7µM*,.,.,.
CCCCCC[C@@H](CN(CCCC)S(C)(=O)=O)c1ccccc1,.,.,.,1,.
CCCCOc1ccc(-c2nc(/C=N/c3nccs3)c(O)o2)cc1,-6%,6%,4,3,41%
Cc1ccc(S(=O)(=O)Oc2ccc(/C=C3\N=C(c4cccc(C)c4)OC3=O)cc2)cc1,-14%,3%,2,10,-2%
CCN1CCN(Cc2ccc(NC(=O)c3cc(NC(=O)c4cc(-c5ccc(OC)cc5)n[nH]4)cc(OC)c3)cc2C(F)(F)F)CC1,i,5%,-67*,-2,-10%
c1ccc(CNCc2nnc(-c3cc4ccccc4[nH]3)s2)cc1,.,.,.,.,-2%
O=C(O)[C@@H](O)[C@H](O)[C@H](O)[C@@H](O)C(=O)O,.,.,.,-1,.
Cc1ccc(NS(=O)(=O)c2ccc3c(c2)CCC(=O)N3)cc1Cl,.,.,.,.,-2%
O=[N+]([O-])c1ccc2[nH]c(=S)sc2c1,-11%,.,-75*,3,-6%
Cc1ccc(NC2C(=O)NC(=O)NC2=O)cc1,1%,.,1,-59*,7%
O=C(O)c1cccc(-n2cccc2/C=C/[N+](=O)[O-])c1,?,-21%,-88*,-25,?
O=[N+]([O-])c1ccccc1NCc1ccc(O)c2ncccc12,.,.,.,.,-7%
